The record followed here is PubChem BioAssay.

“And” between values parts separate entries of the source, which are not always exact repeats. Identical values can stand only once. The source holds several records for some structures; these can differ, active in one and inactive in another. The source made the active and inactive calls.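 How the source made its calls, unless noted: active means inhibition at or above 50% relative to wild type and mutant plate controls; inactive means inhibition below 50%.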

The nature of assay [1]: inhibitors of TNFa-induced NFkB p65 translocation, primary screen, imaging, HUVEC, MLSMR starter and 10KST1 sets (AID 438;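 active means inhibition above 20% together with a positive visual image hit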;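 further: compound added about 3h40 before a 20 min TNFalpha stimulation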;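 on inhibition: signal is the nuclear over cytoplasmic p65 intensity ratio per well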). The following applies: HUVEC TNFa-induced p65 nuclear translocation; cell count: measured here: nuclei count (cytotoxicity indicator), at 2.08 µM; inhibition: at 2 µM, stronger effect = higher value, 0% TNFa-plus-vehicle, 100% no-TNFa wells.
Assay [2] in a line: reduction of polyQ htt aggregates in cells – imaging, exon1htt(103Q)mCFP cells, high-content imaging, primary screen (AID 483;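 active means visual image review flags a hit and inhibition of aggregation exceeds 20%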;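 further: compound exposure lasted 3 days before fixation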;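 on nuclei count: percent of the per-plate median nuclei count of sample wells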). The following applies: exon1htt(103Q)mCFP cell line, aggregate imaging, at 2 µM; inhibition of aggregation: stronger effect = higher value; nuclei count: measured here: cell count, toxicity.
Assay [3] is described as follows: endothelial E-selectin expression blockers – imaging, HUVEC, immunofluorescence, MLSMR starter and 10KST1 sets, primary screen (AID 487;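 active means visually confirmed hit in the image check and inhibition above 20%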;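 on inhibition: signal is fraction of cell area covered by stained E-selectin grains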;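 on nuclei count: 100% = median nuclei count of all wells on the same plate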). The following applies: HUVEC TNFalpha-induced E-selectin immunofluorescence imaging, at 2 µM; inhibition: stronger effect = higher value; nuclei count: measured here: cell number, toxicity.
Assay [4] in a line: Primary imaging screen for DUSP6 inhibitors that restore phospho-Erk in transfected HeLa cells, chemical complementation (AID 609;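 active means compounds giving at least 50% inhibition in the cell-based MKP-3 phosphatase rescue imaging test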;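 on inhibition: phospho-Erk level distribution per well compared with pooled transfected vehicle control wells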). The following applies: HeLa MKP-3 transfected, phospho-Erk imaging KS statistic, at 10 µM, cells stimulated with TPA for 15 min.
The target of assay [5] is Dual specificity protein phosphatase 6 (Homo sapiens) (UniProt Q16828). The description is as above. The following applies: HeLa MKP-3 transfected, phospho-Erk imaging KS statistic; at 10 µM; stronger effect = higher value; cells stimulated with TPA for 15 min.
Assay [6] addresses Voltage-gated potassium channel subunit beta-2 (Rattus norvegicus) (UniProt P62483). In words: inhibitors of rat Kvbeta2 reductase activity – biochemical, NADPH fluorescence, primary screen (AID 622;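 active means fluorescence slope higher than the sample average by over 3 SD, cut at about -0.22 in these data, passing the limit was not always enough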;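 further: slope of raw intensity against log time taken from 70 to 1610 s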). The following applies: recombinant KvBeta, 4-cyanobenzaldehyde reduction, at 10 µM, stronger effect = higher value.
The target is the same in assay [7]. Description: enhancers of rat Kvbeta2 NADPH turnover – biochemical, NADPH fluorescence, primary screen (AID 623;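 active means NADPH fluorescence slope more negative than the mean of all samples by about 3 SD, 99.7% confidence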;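 further: fluorescence intensity change per second fitted from 20 to 320 s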). The following applies: Recombinant KvBeta, NADPH fluorescence decrease slope, 10 min; at 10 µM; stronger effect = lower value.
The target in assay [8] is Alpha-2C adrenergic receptor (Homo sapiens) (UniProt P18825). Description: compounds altering alpha2C-coupled GIRK flux – cell-based, HEK293 alpha2C/GIRK1/2, thallium flux, primary screen (AID 624;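 active means fluorescence slope after compound addition differing from the mean of all screened samples at 99.7% confidence, in either direction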;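 further: slope of fluorescence ratio to pre-addition baseline per second over 15 to 24 s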). The following applies: thallium flux BTC fluorescence, at 10 µM, actives lie on both sides.
The nature of assay [9]: inhibitors of larval lipid processing in zebrafish, primary screen, whole organism, PED6 fluorescence, gall bladder and intestine (AID 686;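 active means a full or partial loss of lipid-probe fluorescence in the fish gall bladder, intestine or both, judged by eye; inactive means no fluorescence loss, or compound toxic to the fish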;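 further: larvae 5 to 7 days old with five fish per well; signal comes from phospholipase A2 cleavage of quenched PED6 carried via bile; overnight exposure to compound and PED6 before scoring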). The following applies: Zebrafish larvae PED6 lipid processing, fluorescence scoring; screened at 20 µM (by protocol).
Assay [10] in a line: loss of swimming-algae plug formation – whole organism, Chlamydomonas reinhardtii, WT vs cilia-less mutant, absorbance, 96-well, primary screen (AID 463189).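 Further: 0% = wild type cc124 cells in DMSO and 100% = ciliumless bld1 mutant cells.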 The following applies: Chlamydomonas reinhardtii gravitaxis, OD600 absorbance, 2 days; at 10 µM; stronger effect = higher value.
Assay [11] in a line: blockers of RIG-like receptor reporter activation – cell-based, Sendai virus stimulus, luciferase, 10K MLSCN set, TLR/RLR signaling modifier project, primary screen (AID 602276;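 active means inhibition at or above 50% at 10 µM; inactive means inhibition below 50%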;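 further: firefly luciferase from ISG56 promoter only with Renilla not read in this screen; 0% = Sendai virus plus DMSO and 100% = medium plus DMSO without virus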). The following applies: HEK293 RL24 IRF3 luciferase reporter, at 10 µM, stronger effect = higher value.
Assay [12] in a line: TLR3 IRF3 reporter activation blockers – cell-based, poly I:C stimulus, luciferase, 10K MLSCN set, primary screen (AID 602277;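 active means inhibition of the reporter signal at or above 50%; inactive means inhibition below 50%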). The following applies: HEK293-TLR3 RL24 IRF3 luciferase reporter, at 10 µM, stronger effect = higher value.
For assay [13], the target named is Muscarinic acetylcholine receptor M4 (Homo sapiens) (UniProt P08173). Description: M4-linked GIRK flux change, two-sided – cell-based, HEK293 M4/GIRK, thallium flux, BTC-AM, M4 allosteric agonist project, primary screen (AID 625;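 active means fluorescence slope after compound addition differing from the mean of all tested samples at 99.7% confidence, mostly higher but some lower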;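 further: thallium influx through GIRK channels coupled to M4 in HEK293 cells with BTC-AM dye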). The following applies: at 10 µM, actives lie on both sides.
Setting [14] is: measured here: cell density z-score.
Setting [15] is: measured here: nuclear c-Myc green intensity z-score.
The mark [16] stands for this setting: measured here: nuclear pErk red intensity z-score, stronger effect = higher value.

Alpha-2C adrenergic receptor (Homo sapiens), sequence (P18825 whole entry, looked up): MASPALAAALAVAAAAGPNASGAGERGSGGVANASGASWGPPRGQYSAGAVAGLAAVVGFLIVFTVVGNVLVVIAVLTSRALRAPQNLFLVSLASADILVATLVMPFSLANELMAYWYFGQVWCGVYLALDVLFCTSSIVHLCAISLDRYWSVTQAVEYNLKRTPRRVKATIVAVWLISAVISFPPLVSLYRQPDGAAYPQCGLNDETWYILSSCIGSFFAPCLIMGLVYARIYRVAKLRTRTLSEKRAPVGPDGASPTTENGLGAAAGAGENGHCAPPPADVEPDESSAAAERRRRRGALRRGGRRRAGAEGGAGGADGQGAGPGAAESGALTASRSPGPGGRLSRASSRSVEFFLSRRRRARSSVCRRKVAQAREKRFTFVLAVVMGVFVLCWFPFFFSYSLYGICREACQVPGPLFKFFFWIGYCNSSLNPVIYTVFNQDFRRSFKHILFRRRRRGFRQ
Voltage-gated potassium channel subunit beta-2 (Rattus norvegicus), sequence (P62483 whole entry, looked up): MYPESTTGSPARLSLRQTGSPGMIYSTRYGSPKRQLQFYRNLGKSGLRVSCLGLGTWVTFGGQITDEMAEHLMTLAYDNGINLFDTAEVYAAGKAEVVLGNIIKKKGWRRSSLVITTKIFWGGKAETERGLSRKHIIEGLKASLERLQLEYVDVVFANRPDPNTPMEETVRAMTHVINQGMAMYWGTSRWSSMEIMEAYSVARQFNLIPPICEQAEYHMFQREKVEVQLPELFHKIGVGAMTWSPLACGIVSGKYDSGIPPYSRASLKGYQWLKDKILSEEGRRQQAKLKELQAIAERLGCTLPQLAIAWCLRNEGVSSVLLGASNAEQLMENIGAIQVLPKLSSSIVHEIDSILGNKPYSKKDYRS
Dual specificity protein phosphatase 6 (Homo sapiens), sequence (Q16828 whole entry, looked up): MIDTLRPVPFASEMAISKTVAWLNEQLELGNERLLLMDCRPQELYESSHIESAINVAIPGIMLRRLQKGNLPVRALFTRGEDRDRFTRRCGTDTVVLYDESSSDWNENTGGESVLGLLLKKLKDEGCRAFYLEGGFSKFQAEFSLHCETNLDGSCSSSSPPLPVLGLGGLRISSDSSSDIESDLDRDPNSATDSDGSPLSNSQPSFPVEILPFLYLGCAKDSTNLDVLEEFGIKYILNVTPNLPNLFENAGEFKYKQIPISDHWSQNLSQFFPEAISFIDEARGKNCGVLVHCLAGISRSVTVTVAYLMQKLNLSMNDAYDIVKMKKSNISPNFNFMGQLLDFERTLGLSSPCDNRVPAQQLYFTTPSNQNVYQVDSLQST
Muscarinic acetylcholine receptor M4 (Homo sapiens), sequence (P08173 whole entry, looked up): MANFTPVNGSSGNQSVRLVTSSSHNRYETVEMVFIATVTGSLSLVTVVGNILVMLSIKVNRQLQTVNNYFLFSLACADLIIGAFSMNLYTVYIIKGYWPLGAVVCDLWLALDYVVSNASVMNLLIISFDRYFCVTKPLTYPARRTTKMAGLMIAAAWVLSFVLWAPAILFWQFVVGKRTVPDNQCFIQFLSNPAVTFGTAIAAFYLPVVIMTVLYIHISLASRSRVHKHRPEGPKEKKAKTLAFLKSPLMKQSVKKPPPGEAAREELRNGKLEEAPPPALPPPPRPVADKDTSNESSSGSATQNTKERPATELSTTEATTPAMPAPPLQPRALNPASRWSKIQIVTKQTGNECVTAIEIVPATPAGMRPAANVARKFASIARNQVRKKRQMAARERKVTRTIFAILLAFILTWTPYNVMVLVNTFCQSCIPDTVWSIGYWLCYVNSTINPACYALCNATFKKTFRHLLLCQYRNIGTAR

Turning to `CC(C)Sc1nc(N2CCCC2)c2c(c1C#N)CC(C)(C)OC2`, the cell count in assay [1] came to 547. Also, the inhibition in assay [1] is -6.2% (inactive); in assay [3], -59.4% (inactive); in assay [5] it was 24.4% (inactive); in assay [10], 48.4% (inactive); in assay [11] it was 14% (inactive); in assay [12], 18.1% (inactive). For the same compound, the inhibition of aggregation in assay [2] was 15.4% (inactive). In addition, the nuclei count in [2] amounted to 73.8%; in [3], 126%. Besides, the z-score in assay [4] (setting [14]) was 1.33; in assay [4] (setting [15]), -1.33; in assay [4] (setting [16]), -0.539. Moreover, the fluorescence slope in assay [6] was -0.386 (inactive). The NADPH fluorescence slope in [7] was 4.7e-06 (inactive). Further, the slope in [8] was 0.00612 (inactive). Moreover, the compound was called inactive in [9].

Consider `COc1ccc2c(c1)c(CC(=O)OCC(=O)O)c(C)n2C(=O)c1ccc(Cl)cc1`, for which the cell count in [1] is 609. Also, the inhibition in [1] is -4% (inactive); in [3], -34.9% (inactive); in [5], 17.3% (inactive); in assay [10], 14.4% (inactive); in [11], 11.9% (inactive); in [12], 36.9% (inactive). Besides, in assay [2], the inhibition of aggregation was -25.2% (inactive). For the same compound, the nuclei count in assay [2] amounted to 89.1%; in assay [3], 111%. The z-score in [4] (setting [14]) was -0.113; in assay [4] (setting [15]), 0.548; in [4] (setting [16]), -0.549. In addition, in assay [6], the fluorescence slope was -0.451 (inactive). The NADPH fluorescence slope in assay [7] is -3.8e-05 (inactive). Also, the slope in [8] is 0.00555 (inactive). For the same compound, the result in [9] was inactive.

As for `CC1=C(C)C(=O)C(CCCCC#CCCCC#CCO)=C(C)C1=O`, the cell count in [1] came to 531. Also, the inhibition in assay [1] was 4.4% (inactive); in [3], -112% (inactive); in assay [5] it was 19.2% (inactive); in assay [10] it was -6.32% (inactive) and 57.1% (active); in [11], 14.4% (inactive); in assay [12], 32.8% (inactive). Moreover, the inhibition of aggregation in [2] was 9.6% (inactive). The nuclei count was determined as 95.5% in assay [2] and 108% in assay [3]. Moreover, the z-score in assay [4] (setting [14]) is 0.752; in assay [4] (setting [15]) it was -0.729; in assay [4] (setting [16]) it was -1.42. The fluorescence slope in assay [6] is -0.452 (inactive). Besides, the NADPH fluorescence slope in [7] was -2.1e-05 (inactive). Also, the slope in assay [8] is 0.00343 (inactive). The compound was classed as inactive in assay [9].

In the case of `COc1ccc2c(c1)[nH]c1c(=O)n(CCN(C)C)cnc12`, the cell count in [1] was found to be 660. Besides, the inhibition in [1] was -3.5% (inactive); in [3], 23.1% (inactive); in assay [5], 9.61% (inactive); in assay [10] it was 2.29% (inactive); in assay [11], 17% (inactive); in [12] it was 24.4% (inactive). Also, the inhibition of aggregation in assay [2] was -8.1% (inactive). In addition, the results for the nuclei count in [2] and in [3] were 102% and 135%, respectively. Also, the z-score is -1.37 in [4] (setting [14]), 2.24 in assay [4] (setting [15]) and -0.536 in assay [4] (setting [16]). In addition, the fluorescence slope in assay [6] is -0.449 (inactive); in assay [13], 0.00667 (inactive). The NADPH fluorescence slope in assay [7] is -3.5e-05 (inactive). The result in assay [9] was inactive.

Regarding `CN=c1sc2ccccc2n1CC(O)COCc1ccco1` (configuration not stated), the cell count in [1] turned out to be 575. In addition, the inhibition in [1] is 0.4% (inactive); in [3], -71.1% (inactive); in [5] it was 1.04% (inactive); in assay [10], 7.79% (inactive); in assay [11], 12.5% (inactive); in [12], 29.1% (inactive). Besides, the inhibition of aggregation in assay [2] is 6.5% (inactive). Besides, the nuclei count stood at 98.5% in assay [2] and 138% in [3]. Also, the z-score in [4] (setting [14]) turned out to be 0.277; in assay [4] (setting [15]), 0.426; in assay [4] (setting [16]) it was 0.235. In assay [6], the fluorescence slope is -0.302 (inactive). Also, the NADPH fluorescence slope in [7] is -1.1e-05 (inactive). For the same compound, the slope in assay [8] was 0.00567 (inactive). In addition, the compound was classed as inactive in assay [9].

Regarding `CN(C)c1ccc(C=NCC2(O)CCOC(C)(C)C2)cc1` (configuration not stated), the cell count in [1] came out at 470. Besides, the inhibition was -13.2% (inactive) in [1]; -145% (inactive) in assay [3]; 17.5% (inactive) in [5]; 7.69% (inactive) in assay [10]; 13% (inactive) in assay [11]; 13.9% (inactive) in [12]. In [2], the inhibition of aggregation was -13.7% (inactive). Moreover, the nuclei count came out at 108% in assay [2] and 144% in [3]. Moreover, the z-score in [4] (setting [14]) is -1.86; in [4] (setting [15]), -0.94; in assay [4] (setting [16]), 0.52. Also, in assay [6], the fluorescence slope is -0.423 (inactive). Moreover, the NADPH fluorescence slope in [7] is -0.000132 (inactive). For the same compound, the slope in [8] was 0.00493 (inactive). Besides, the outcome in [9] was inactive.
